# Results reported in PubChem BioAssay AID1159580 (chemical genetic matrix, 2015).
# Where “and” joins values, the source holds several entries; their conditions need not be identical. Equal values may be shown once. Among all 5,500 compounds or so, about 2,000 (36%) were called active. Inconclusive results (about 18%) are left out. The list shows a part of the results. Values without a mark were called inactive. No stated cut-off is given here; in the data, active means normalized growth mostly below about 0.91 (no sharp cut-off); inconclusive means no clear call, values can overlap the other calls; inactive means mostly above about 0.92.
# Assay: chemical genetic growth profiling, strain panel (AID 1159580);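 further: tested at 20 µM; growth read once vehicle control cultures reached saturation at 30 °C; 1 = growth at the plate median or of vehicle wells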
# Conditions: growth OD
smiles,measurement,setting,value
OCCN1CCN(CCCN2c3ccccc3Sc3ccc(C(F)(F)F)cc32)CC1,normalized growth,"S. cerevisiae deletion strains, locus YJR075W, strain HOC1, stronger effect = lower value",0.939 and 0.985
same,normalized growth,"S. cerevisiae deletion strains, locus YKL009W, strain mrt4, stronger effect = lower value",0.926
same,normalized growth,"S. cerevisiae deletion strains, locus YKL068W, stronger effect = lower value",0.987
same,normalized growth,"S. cerevisiae deletion strains, locus YKL085W, strain MDH1 (second series), stronger effect = lower value",0.981
same,normalized growth,"S. cerevisiae deletion strains, locus YKL085W, strain MDH1, stronger effect = lower value",0.981
same,normalized growth,"S. cerevisiae deletion strains, locus YKL160W, strain elf1, stronger effect = lower value",0.907
same,normalized growth,"S. cerevisiae deletion strains, locus YKL190W, strain CNB1, stronger effect = lower value",0.975
same,normalized growth,"S. cerevisiae deletion strains, locus YKR001C, strain vps1, stronger effect = lower value",0.864 (active)
same,normalized growth,"S. cerevisiae deletion strains, locus YKR026C, strain gcn3, stronger effect = lower value",0.998
same,normalized growth,"S. cerevisiae deletion strains, locus YKR091W, strain srl3, stronger effect = lower value",0.976
same,normalized growth,"S. cerevisiae deletion strains, locus YLL001W, strain dnm1, stronger effect = lower value",0.983
same,normalized growth,"S. cerevisiae deletion strains, locus YLL026W, stronger effect = lower value",0.968
same,normalized growth,"S. cerevisiae deletion strains, locus YLL041C, strain sdh2, stronger effect = lower value",0.968
same,normalized growth,"S. cerevisiae deletion strains, locus YLR027C, strain aat2, stronger effect = lower value",0.951
same,normalized growth,"S. cerevisiae deletion strains, locus YLR039C, strain RIC1, stronger effect = lower value",1.48 [resistant] (active)
same,normalized growth,"S. cerevisiae deletion strains, locus YLR058C, strain SHM2, stronger effect = lower value",0.976
same,normalized growth,"S. cerevisiae deletion strains, locus YLR102C, strain apc9, stronger effect = lower value",0.995
same,normalized growth,"S. cerevisiae deletion strains, locus YLR221C, strain rsa3, stronger effect = lower value",0.975
same,normalized growth,"S. cerevisiae deletion strains, locus YLR258W, strain gsy2, stronger effect = lower value",0.949
same,normalized growth,"S. cerevisiae deletion strains, locus YLR262C, strain YPT6 (second series), stronger effect = lower value",1.04
same,normalized growth,"S. cerevisiae deletion strains, locus YLR262C, strain YPT6, stronger effect = lower value",1.41 [resistant] (active)
same,normalized growth,"S. cerevisiae deletion strains, locus YLR268W, strain sec22, stronger effect = lower value",0.901
same,normalized growth,"S. cerevisiae deletion strains, locus YLR320W, strain mms22, stronger effect = lower value",0.999
same,normalized growth,"S. cerevisiae deletion strains, locus YLR330W, strain CHS5, stronger effect = lower value",1.03
same,normalized growth,"S. cerevisiae deletion strains, locus YLR342W, strain FKS1 (second series), stronger effect = lower value",0.723 (active)
same,normalized growth,"S. cerevisiae deletion strains, locus YLR342W, strain FKS1, stronger effect = lower value",0.807 (active)
same,normalized growth,"S. cerevisiae deletion strains, locus YLR357W, strain rsc2, stronger effect = lower value",0.984
same,normalized growth,"S. cerevisiae deletion strains, locus YLR370C, strain arc18, stronger effect = lower value",0.952
same,normalized growth,"S. cerevisiae deletion strains, locus YLR371W, strain rom2, stronger effect = lower value",0.983
same,normalized growth,"S. cerevisiae deletion strains, locus YLR384C, strain iki3, stronger effect = lower value",0.981
same,normalized growth,"S. cerevisiae deletion strains, locus YLR418C, strain cdc73, stronger effect = lower value",0.76 (active)
same,normalized growth,"S. cerevisiae deletion strains, locus YML016C, strain PPZ1, stronger effect = lower value",0.994
same,normalized growth,"S. cerevisiae deletion strains, locus YML032C, strain rad52, stronger effect = lower value",0.926
same,normalized growth,"S. cerevisiae deletion strains, locus YML120C, strain ndi1, stronger effect = lower value",0.995
same,normalized growth,"S. cerevisiae deletion strains, locus YML124C, strain tub3, stronger effect = lower value",1
same,normalized growth,"S. cerevisiae deletion strains, locus YMR058W, strain fet3, stronger effect = lower value",0.884 (active)
same,normalized growth,"S. cerevisiae deletion strains, locus YMR078C, strain ctf18, stronger effect = lower value",0.986
same,normalized growth,"S. cerevisiae deletion strains, locus YMR125W, strain sto1, stronger effect = lower value",0.957
same,normalized growth,"S. cerevisiae deletion strains, locus YMR129W, stronger effect = lower value",0.978
same,normalized growth,"S. cerevisiae deletion strains, locus YMR205C, strain PFK2, stronger effect = lower value",0.992
same,normalized growth,"S. cerevisiae deletion strains, locus YMR223W, strain ubp8, stronger effect = lower value",0.963
same,normalized growth,"S. cerevisiae deletion strains, locus YMR231W, strain pep5, stronger effect = lower value",0.0843 (active)
same,normalized growth,"S. cerevisiae deletion strains, locus YMR263W, strain SAP30, stronger effect = lower value",0.933 and 0.994
same,normalized growth,"S. cerevisiae deletion strains, locus YMR307W, strain GAS1, stronger effect = lower value",0.852 and 1.02
same,normalized growth,"S. cerevisiae deletion strains, locus YNL067W, strain RPL9B, stronger effect = lower value",0.921
same,normalized growth,"S. cerevisiae deletion strains, locus YNL071W, strain lat1, stronger effect = lower value",0.988
same,normalized growth,"S. cerevisiae deletion strains, locus YNL128W, strain TEP1, stronger effect = lower value",0.944
same,normalized growth,"S. cerevisiae deletion strains, locus YNL153C, strain GIM3, stronger effect = lower value",0.919 and 0.859
same,normalized growth,"S. cerevisiae deletion strains, locus YNL175C, strain NOP13, stronger effect = lower value",1.01
same,normalized growth,"S. cerevisiae deletion strains, locus YNL197C, strain WHI3, stronger effect = lower value",1.01
same,normalized growth,"S. cerevisiae deletion strains, locus YNL209W, strain ssb2, stronger effect = lower value",0.952
same,normalized growth,"S. cerevisiae deletion strains, locus YNL224C, strain SQS1, stronger effect = lower value",1.02
same,normalized growth,"S. cerevisiae deletion strains, locus YNL233W, strain BNI4, stronger effect = lower value",0.909
same,normalized growth,"S. cerevisiae deletion strains, locus YNL248C, strain rpa49, stronger effect = lower value",0.901
same,normalized growth,"S. cerevisiae deletion strains, locus YNL250W, strain rad50, stronger effect = lower value",0.989
same,normalized growth,"S. cerevisiae deletion strains, locus YNL271C, strain bni1, stronger effect = lower value",0.986
same,normalized growth,"S. cerevisiae deletion strains, locus YNL298W, strain CLA4, stronger effect = lower value",0.963
same,normalized growth,"S. cerevisiae deletion strains, locus YNL307C, strain MCK1, stronger effect = lower value",0.98
same,normalized growth,"S. cerevisiae deletion strains, locus YNL322C, strain KRE1 (second series), stronger effect = lower value",0.968
same,normalized growth,"S. cerevisiae deletion strains, locus YNL322C, strain KRE1, stronger effect = lower value",0.995
same,normalized growth,"S. cerevisiae deletion strains, locus YNR049C, strain mso1, stronger effect = lower value",0.984
same,normalized growth,"S. cerevisiae deletion strains, locus YNR052C, strain pop2, stronger effect = lower value",0.938
same,normalized growth,"S. cerevisiae deletion strains, locus YOL006C, strain TOP1, stronger effect = lower value",0.629
same,normalized growth,"S. cerevisiae deletion strains, locus YOL012C, strain htz1",1.6
same,normalized growth,"S. cerevisiae deletion strains, locus YOL147C, strain pex11, stronger effect = lower value",0.986
same,normalized growth,"S. cerevisiae deletion strains, locus YOR001W, strain rrp6, stronger effect = lower value",0.943
same,normalized growth,"S. cerevisiae deletion strains, locus YOR061W, strain CKA2, stronger effect = lower value",0.987
same,normalized growth,"S. cerevisiae deletion strains, locus YOR069W, strain VPS5, stronger effect = lower value",0.986
same,normalized growth,"S. cerevisiae deletion strains, locus YOR070C, strain gyp1, stronger effect = lower value",0.938
same,normalized growth,"S. cerevisiae deletion strains, locus YOR080W, strain dia2, stronger effect = lower value",0.989
same,normalized growth,"S. cerevisiae deletion strains, locus YOR083W, strain WHI5 (second series), stronger effect = lower value",0.886
same,normalized growth,"S. cerevisiae deletion strains, locus YOR083W, strain WHI5, stronger effect = lower value",0.855 (active)
same,normalized growth,"S. cerevisiae deletion strains, locus YOR106W, strain vam3, stronger effect = lower value",0.644 (active)
same,normalized growth,"S. cerevisiae deletion strains, locus YOR136W, strain idh2, stronger effect = lower value",0.978
same,normalized growth,"S. cerevisiae deletion strains, locus YOR144C, strain elg1, stronger effect = lower value",0.999
same,normalized growth,"S. cerevisiae deletion strains, locus YOR184W, strain ser1, stronger effect = lower value",0.99
same,normalized growth,"S. cerevisiae deletion strains, locus YOR265W, strain rbl2, stronger effect = lower value",0.986
same,normalized growth,"S. cerevisiae deletion strains, locus YOR270C, strain vph1, stronger effect = lower value",0.788
same,normalized growth,"S. cerevisiae deletion strains, locus YOR290C, strain snf2, stronger effect = lower value",0.911
same,normalized growth,"S. cerevisiae deletion strains, locus YOR316C, strain cot1, stronger effect = lower value",0.991
same,normalized growth,"S. cerevisiae deletion strains, locus YPL051W, strain arl3, stronger effect = lower value",0.874 (active)
same,normalized growth,"S. cerevisiae deletion strains, locus YPL055C, strain LGE1, stronger effect = lower value",0.902 and 0.943
same,normalized growth,"S. cerevisiae deletion strains, locus YPL078C, strain atp4, stronger effect = lower value",0.941
same,normalized growth,"S. cerevisiae deletion strains, locus YPL106C, strain sse1, stronger effect = lower value",0.988
same,normalized growth,"S. cerevisiae deletion strains, locus YPL240C, strain hsp82, stronger effect = lower value",0.984
same,normalized growth,"S. cerevisiae deletion strains, locus YPL241C, strain CIN2, stronger effect = lower value",0.997
same,normalized growth,"S. cerevisiae deletion strains, locus YPR119W, strain clb2, stronger effect = lower value",0.988
same,normalized growth,"S. cerevisiae deletion strains, locus YPR141C, strain kar3, stronger effect = lower value",0.985
same,normalized growth,"S. cerevisiae deletion strains, locus YPR163C, strain tif3, stronger effect = lower value",0.89 (active)
same,normalized growth,"S. cerevisiae deletion strains, locus YPR167C, strain met16, stronger effect = lower value",0.984
same,normalized growth,"S. cerevisiae deletion strains, strain wtn01, stronger effect = lower value",0.887 (active)
same,normalized growth,"S. cerevisiae strains, strain wild type, stronger effect = lower value",0.949
